Data published in PubChem BioAssay AID932 (The Scripps Research Institute Molecular Screening Center, 2007).
Hit rate of the full screen: of about 200,000 compounds, about 5,100 (2.5%) were called active.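 Rule for the calls: active = activation above the screen-wide mean activation plus 3 SD (cut at about 130% in these data); inactive = the rest.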 Shown is part of a subset that was picked to be rich in actives.

Test: STAT1 signaling activators, primary screen, cell-based, HTS, luciferase reporter (AID 932);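 note: raw ratio to IFN-gamma control signal so 100% means no change and 0% no light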
Conditions: NIH 3T3 STAT1-luciferase reporter, IFN-gamma, luminescence; at 5.5 µM; stronger effect = higher value; 100% = IFN-gamma alone, no compound

Activation (% of control), active:
CC1CN/C(=C\C(=O)c2ccc(Br)cc2)C(=O)N1 (configuration not stated) 172%, COc1cccc(C(=O)Nc2cc3c(cc2Br)OCCCO3)c1 141%, Cc1cccc(NC(=O)/C=C/c2ccc3c(c2)OCO3)n1 135%, C/C(=N\Nc1nc2ccccc2[nH]1)c1cccs1 147%, Cc1ccc(-n2c(C)cc(C(=O)CSc3nnc4ccccn34)c2C)cc1 150%, O=C(NCCCn1ccnc1)c1cc(-c2ccccc2)on1 161%, Clc1ccc(-c2cc(C3CCNCC3)[nH]n2)c(Cl)c1 135%, CCOc1ccc2c(c1)C(c1ccc(C)cc1)=NNC(c1ccc(C)cc1)=N2 131%, c1ccc2[nH]c(-c3nc4ccccc4[nH]3)nc2c1 146%, O=C(Nc1ccccc1)c1cc2ccccc2[nH]1 137%, CC1CCCN(c2ccc(C(=O)NCCc3ccccc3)cn2)C1 (configuration not stated) 147%, CC(C)CNC(=S)NC(=O)c1ccc(Cl)cc1 136%, Cc1ccc(NC(=O)Nc2ccc3oc(C)nc3c2)cc1 177%, CCC(C)(C)C1CCC(=NNC(=O)c2ccc(Br)o2)CC1 (configuration not stated) 129%, O=C(CCSc1ccccc1)N1CCN(c2ccccc2F)CC1 135%, CN(C)c1ccnc2sc(C(=O)c3ccccc3)c(N)c12 153%, CN(C)c1ccc(/C=N/NC(=O)c2ccc(Cn3cc(Br)cn3)o2)cc1 135%, Nc1nc(-c2sc3nc4c(cc3c2N)CCCC4)nc(N2CCOCC2)n1 153%, CC(/C=N/NC(=O)c1cc(-c2ccc3ccccc3c2)n[nH]1)=C\c1ccco1 131%

Activation (% of control), inactive:
Cc1cc(Br)ccc1NC(=O)C1CCCO1 (configuration not stated) 107%, CCC(=O)Nc1cccc(NC(=O)c2cccnc2)c1 98.6%, O=c1oc(-c2ccco2)nc2sc3c(c12)CCCCC3 110%, COc1ccc(-n2c(C)cc(C(=O)CSc3nnc(-c4cccs4)o3)c2C)cc1 85.5%, O=C1CSC(c2ccccc2)N1c1nc(-c2ccc(Cl)cc2Cl)cs1 (configuration not stated) 102%, N#Cc1ccccc1NC(=O)COc1c(Br)cc(Br)c2cccnc12 77.3%, CS(=O)(=O)N(CC(=O)N1CCCC1)Cc1ccccc1 98.3%, COc1cc(N=Cc2c(O)[nH]c3ccccc23)cc(OC)c1OC 115%, C/C(=N/NC(=O)c1ccc(Br)o1)c1ccc(C)o1 112%, O=C(N/N=C/c1ccc2c(c1)OCO2)c1ccc(Cn2cc([N+](=O)[O-])cn2)o1 109%, COC1=CCC2([N+](=O)[O-])CN(CC(=O)O)CC1([N+](=O)[O-])C2 (configuration not stated) 106%, Cc1noc(C)c1S(=O)(=O)Nc1ccc(C(=O)N2CCN(c3ccc(F)cc3)CC2)cc1 98.8%, C/C(=N\OC(=O)c1ccccc1)c1c(C)nc2cc(C)ccn12 99.5%, CN=c1scc(-c2cc(OC)ccc2OC)n1/N=C/c1c(C)[nH]c2ccccc12 112%, CC(C)OC(=O)Cn1nc(C(F)(F)F)c2c1CCCC2 96.5%, C=CCn1c(COc2ccc(F)cc2)nnc1SCC(=O)Nc1cccc(S(N)(=O)=O)c1 97.8%, CC(C)OC(=O)CN1CCN(c2ccc(Cl)cc2)CC1 92.2%, O=C1COc2ccc(C(=O)COC(=O)c3cccnc3Cl)cc2N1 109%, Cc1cc(=O)[nH]c(N/N=C/c2c(C)nn(-c3ccccc3Cl)c2Cl)n1 100%, COc1ccc(C(=O)/C=C/Nc2ccccn2)cc1 23.6%, CNC(=O)COC(=O)c1cc(-c2ccc(OC)cc2)nc2ccccc12 99.7%, Cc1ccc(-c2csc(NNC(=O)c3ccccc3)n2)cc1 102%, CCOc1ccc(S(=O)(=O)Nc2ccncc2)c(C)c1C 97%, Cc1cccc(NC(=O)c2cc(N3C(=O)CCC3=O)ccc2Cl)n1 98.4%, COc1ccc(C2COC(=O)C2=N)c(NC(=O)c2ccccc2)c1 (configuration not stated) 107%, OCCNc1nc2ccccc2[nH]1 104%, O=C(/C=C/c1ccc2c(c1)OCO2)NCc1ccc(F)cc1 101%, CS(=O)(=O)n1nc(-c2ccccc2)nc1NCc1ccco1 102%, CSc1ccc(/C=N\NC(=O)COc2ccc(Cl)cc2Br)cc1 103%, O=C(CSCc1ccc(Cl)cc1)N1CCCCC1 121%, Brc1cccc(-c2nnc3n2CCC3)c1 101%, Cn1ncc(N2CCN(S(=O)(=O)c3ccc(Br)cc3)CC2)c(Cl)c1=O 110%, O=C(Nc1ccncc1)c1c(F)cccc1F 105%, Cn1c(=O)c2c(nc(N3CCCCCC3)n2CC(=O)c2ccc(Br)cc2)n(C)c1=O 94.8%, COc1cc2c3c(c1)/C(=C1/SC(=S)NC1=O)C(=O)N3C(C)(C)C=C2C 98.1%, O=C(Nc1ccc(F)c([N+](=O)[O-])c1)C1CC(=O)N(Cc2ccccc2)C1 (configuration not stated) 95.9%, CN(NC(=O)C1CC(=O)N(c2ccccc2)C1)C1=NS(=O)(=O)c2ccccc21 (configuration not stated) 97.3%, CCOC(=O)C1CCN(c2ccc(C(=O)O)cc2[N+](=O)[O-])CC1 98.3%, COc1ccc(C2CC(c3cccs3)=Nc3ccccc3S2)cc1OC (configuration not stated) 106%, CS(=O)(=O)n1nc(-c2ccco2)nc1N 105%, O=C(/C=C/NCc1ccc(F)cc1)c1ccccc1 117%, COc1ccc(C(=O)Nc2ccc(S(=O)(=O)Nc3onc(C)c3C)cc2)cc1OC 104%, CN1CCN(S(=O)(=O)c2ccc(NC(=O)c3ccco3)cc2)CC1 98.8%, CCn1c(CSCc2c(Cl)cccc2Cl)n[nH]c1=S 98.8%, CCCC(=O)N=c1sc2cccc(F)c2n1C 114%, O=C(CCc1nc2ccccc2c(=O)[nH]1)OCC(=O)c1cccc(Cl)c1 93.7%, Fc1cccc(Cl)c1CSc1ccc(-c2ccco2)nn1 126%, COc1ccc(/C=N/NC(=O)Cn2cc(C(F)(F)F)ccc2=O)cc1 97.9%, COc1cccc(CC2(CO)CCCN(CC3=Cc4cc(OC)ccc4OC3)C2)c1 (configuration not stated) 92%, CCn1ncc(CNC(=O)C2(C)CC2(Br)Br)c1C (configuration not stated) 90%, COCCNC(=O)C(OC(=O)c1cccs1)c1ccc(F)cc1 (configuration not stated) 93.1%, COc1cc(C(=O)N2C(=O)c3cccc(N)c3C2=O)cc(OC)c1OC 104%, Cc1ccc(S(=O)(=O)N(NC2=NS(=O)(=O)c3ccccc32)C(=O)c2ccccc2)cc1 106%, CCCOc1ccc(NC(=O)C2OC3OC(C)(C)OC3C3OC(C)(C)OC23)cc1 (configuration not stated) 95.5%, Cc1cccc(NC(=O)Nc2cccc(Oc3c(F)c(F)c(F)c(F)c3F)c2)c1 101%, COc1ccccc1CNC(=O)c1ccc(SC)cc1OC 109%, O=C(CSc1nnc(C2CC2)n1Cc1ccccc1)Nc1cccnc1Cl 96.9%, Cc1csc(NC(=O)CSc2ccc(-c3ccc(F)cc3)nn2)n1 112%, CCCCN(CC)C(=S)Nc1ccc2nc3n(c(=O)c2c1)CCCCC3 91%, COc1ccc(C(=O)NCc2nnc(SCCOc3ccccc3)n2C)cc1 102%, Cc1ccc(-n2[nH]c(C)c(/C=N/NC(=O)c3cccc([N+](=O)[O-])c3)c2=O)cc1C 101%, COc1ccc(/C(N)=N/OC(=O)Oc2ccccc2)cc1 98.3%, O=C(CSc1nnnn1-c1ccc(O)cc1)N1N=C(c2ccc3ccccc3c2)CC1c1ccccc1 (configuration not stated) 110%, CC(C)N1CCC(NC(=O)Nc2ccccc2)CC1 95.4%, COC(=O)CSc1nc(C)c2ccc(OC)cc2n1 108%, CN1CCN(c2ccc(NC(=O)c3ccc4c(c3)[nH]c(=O)n4Cc3ccc(F)cc3)cc2)CC1 98.7%, Cc1ccc(-c2cn3cc(C)ccc3n2)cc1 12.9%, CC1=C(C(=O)N(C)C)C(c2ccccc2OC(F)F)NC(=O)N1 (configuration not stated) 104%, O=C(O)Cc1sc(-c2ccccc2)nc1-c1cccs1 108%, Cn1c(=O)c2c(ncn2CC(=O)N/N=C/c2cn[nH]c2-c2ccc(F)cc2)n(C)c1=O 109%, CCC(=O)Nc1c(C)n[nH]c1C 102%, c1ccc(CSc2nnc(-c3ccco3)c(-c3ccco3)n2)cc1 97.8%, Cn1cc(/C=C/c2nc3ccccc3c(=O)n2-c2cccc([N+](=O)[O-])c2)c2ccccc21 85.4%, CCC(=O)N1c2ccc(S(=O)(=O)CCC(=O)N3CCN(c4ccccc4)CC3)cc2CC1C (configuration not stated) 101%, COc1ccc(-n2nc3c(c2NC(=O)c2ccc(N4C(=O)CCC4=O)cc2)CSC3)cc1 96.7%, Cc1cccc(N=C2NN=C(c3c[nH]c4ccccc34)CS2)c1 106%, COc1ccc(-n2c(C)nn(CC3CC3)c2=O)cc1 97.8%, COc1ccc(Cc2nnc(NC(=O)c3cc(OC)c(OC)c(OC)c3)s2)cc1OC 89.1%, Cc1ccc(C2=Nc3c(ccc4ccccc34)C(c3ccncc3)=NN2)cc1 37.3%, Cc1ccc(OCC(=O)NC(C)c2ccccc2)c([N+](=O)[O-])n1 (configuration not stated) 117%, CN(C)CCCN1C(=O)CSC1c1ccc([N+](=O)[O-])cc1 (configuration not stated) 95%, O=C(NC(CC(=O)N1CCN(c2ccccc2)CC1)c1ccccc1)c1ccccc1Cl (configuration not stated) 95%, CCCCCC(=O)Nc1ccc(S(=O)(=O)Nc2ccc(Cl)nn2)cc1 102%
